In the library only some 1.5% were active in any assay of this set; here they are far more common.
RECQ1 inh: qHTS Assay for Inhibitors of RecQ-Like Dna Helicase 1 (RECQ1); RECQ1 DNA unwinding, red fluorescence kinetic read; Potency, µM (titrated, usually from 57.3 µM), without a hit: top-dose activity, negative = inhibition, hits mostly inhibitors; hit rate 0.54% among 240,000;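 note: potency is the fitted concentration of half-maximal effect; plate controls were vehicle for no effect and no enzyme for full effect; nearly all actives have a fitted effect of over 30% in size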
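RECQ1T1 50 nM; forked duplex (20 bp + 30-nt ss tails) 200 nM, ATP 2 mM final; pH 8.0, 2 mM MgCl2, 2.5 ug/ml poly(dI-dC); 15 min compound preincubation; discontinuous kinetic read over 2 h at RT.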
FEN1 inh-1: qHTS Assay for the Inhibitors of Human Flap endonuclease 1 (FEN1); P39748; Recombinant FEN1 flap cleavage, fluorescence, 15 min; Potency, µM (doses to about 114 µM), inactives show top-dose activity change, negative = inhibition, hits mostly inhibitors; hit rate 0.35% among 390,000; note: potency is the fitted concentration of half-maximal effect; % is set by controls: 0 for no effect and ±100 for the full control effect; nearly all actives have a fitted effect of over 65% in size
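With each library titrated from low to high concentration, compounds met 10 nM FEN1 for 15 min at room temperature before 50 nM substrate was added; readings at 0 and 15 min fed four-parameter Hill curve fits.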
BLM helicase inh: qHTS Assay for Inhibitors of Bloom's syndrome helicase (BLM); RecQ-like DNA helicase BLM (Homo sapiens), P54132; recombinant BLM DNA unwinding, fluorescence dequenching; Potency, µM (doses to about 56.1 µM), inactives show top-dose activity change, negative = inhibition, usual class: inhibitors; hit rate 0.2% among 350,000;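 note: potency is the fitted concentration of half-maximal effect; plate controls were vehicle for no effect and no enzyme for full effect; nearly all actives have a fitted effect of over 35% in size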
GCN5L2 inh: qHTS Assay for Inhibitors of GCN5L2. GCN5L2 HAT assay, ThioGlo1 CoA-SH fluorescence. Potency, µM (series often up to 58.9 µM), inactives show top-dose activity change, negative = inhibition, most hits filed as inhibitors. hit rate 0.21% among 390,000. AID 504327, 2011; note: potency is the fitted concentration of half-maximal effect; % is set by controls: 0 for no effect and ±100 for the full control effect
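GCN5L2 (20 nM) in 50mM HEPES pH 7.5, 0.1mM EDTA, 0.01% Tween-20 preincubated 15 min with compounds at room temperature. Reaction started with H3(1-25) 75uM, acetyl-CoA 70uM, ThioGlo1 50uM; CoA-thiol fluorescence (Ex340/Em540) read at 0 and 20 min.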
APE1 inh: qHTS Assay for Inhibitors of the Human Apurinic/apyrimidinic Endonuclease 1 (APE1); recombinant APE1, TAMRA/BHQ-2 abasic DNA cleavage fluorescence; Potency, µM (doses to about 65.8 µM), without a hit: at the highest dose activity change, negative = inhibition, most hits filed as inhibitors; hit rate 0.35% among 350,000; AID 2517, 2012;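 note: potency is the fitted concentration of half-maximal effect; plate controls were vehicle for no effect and reference inhibitor for full effect; nearly all actives have a fitted effect of over 55% in size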
Target sequence (P27695 whole entry, looked up): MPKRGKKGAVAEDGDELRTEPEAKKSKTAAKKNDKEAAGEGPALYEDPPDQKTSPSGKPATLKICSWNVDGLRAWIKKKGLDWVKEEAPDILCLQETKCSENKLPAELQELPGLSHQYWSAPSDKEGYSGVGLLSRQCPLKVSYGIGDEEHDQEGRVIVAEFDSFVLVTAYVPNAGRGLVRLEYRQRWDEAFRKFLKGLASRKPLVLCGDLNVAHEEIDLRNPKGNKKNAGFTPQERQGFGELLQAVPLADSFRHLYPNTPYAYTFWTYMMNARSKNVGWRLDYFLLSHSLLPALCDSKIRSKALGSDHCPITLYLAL
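Quantitative HTS: incision of a TAMRA/BHQ-2 double-stranded substrate bearing a tetrahydrofuran abasic site by 0.75 nM APE1 raises fluorescence. Substrate 50 nM final, added after 15 min compound preincubation at room temperature; progress as third-minus-first kinetic read difference.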
PI5P4K alpha inh: qHTS for Inhibitors of phosphatidylinositol 5-phosphate 4-kinase (PI5P4K). PI5P4Kalpha enzyme, ADP-Glo luminescence, 60 min; hits give low values. AID 652105, 2013. max response, %. Phosphatidylinositol 5-phosphate 4-kinase type-2 alpha (Homo sapiens), P48426. hit rate 1.2% among 330,000; active = max response of -50% or lower; inconclusive = between -30% and -50%; inactive = -30% or higher; note: value at the top dose of about 77 µM; % is set by controls: 0 for no effect and ±100 for the full control effect
Target sequence (P48426 whole entry, looked up): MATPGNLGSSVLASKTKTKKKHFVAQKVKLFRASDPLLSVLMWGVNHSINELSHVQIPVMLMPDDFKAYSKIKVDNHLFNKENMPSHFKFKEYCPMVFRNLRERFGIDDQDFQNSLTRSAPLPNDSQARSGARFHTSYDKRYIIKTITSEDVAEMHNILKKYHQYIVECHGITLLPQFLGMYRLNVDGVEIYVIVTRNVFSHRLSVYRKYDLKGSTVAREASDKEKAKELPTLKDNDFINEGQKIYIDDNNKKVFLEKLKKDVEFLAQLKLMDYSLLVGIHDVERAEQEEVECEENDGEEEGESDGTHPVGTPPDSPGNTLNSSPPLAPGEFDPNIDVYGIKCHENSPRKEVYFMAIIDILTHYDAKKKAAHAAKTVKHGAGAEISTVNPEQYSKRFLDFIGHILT
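Compounds were pin-transferred onto PI5P4Kalpha and substrate in HEPES pH 7.4 buffer with EGTA, CHAPS and 5% DMSO. ATP (5 microM final) started the reaction, which ran 60 minutes at room temperature before ADP-Glo detection.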
FEN1 inh-2: qHTS Assay for the Inhibitors of FEN1: Confirmatory Assay for Cherry-picked Compounds; shares compounds with FEN1 inh-1; FEN1 flap cleavage, TAMRA/BHQ2 fluorogenic DNA substrate; Potency, µM, actives largely listed as inhibitors; hit rate 79% among 880; AID 720498, 2013; note: potency is the fitted concentration of half-maximal effect; nearly all actives have a fitted effect of over 60% in size
* hit, by the source's call; [ ] = remark or other dose. Unless noted, calls come from the whole dose curve; as a rule, active = well fitted curve in the direction sought with a large enough effect; inconclusive = small, poorly fitted or top-dose-only effect, or another doubt; inactive = no such curve, though single readings can be large; an effect the other way counts as inactive or inconclusive.

What do the screens show for `O=C(Nc1cc(C(=O)Nc2ccccc2C(=O)O)cc(C(=O)Nc2ccccc2C(=O)O)c1)c1ccccc1`?
FEN1 inh-1: 25µM*; BLM helicase inh: -8%; GCN5L2 inh: inconclusive; APE1 inh: 0%; PI5P4K alpha inh: -82*; FEN1 inh-2: 34*

How did C[C@@H]1CC2[C@@H]3C[C@H](F)C4=CC(=O)C(Cl)=C[C@]4(C)[C@@]3(F)[C@H](O)C[C@]2(C)[C@@]1(O)C(=O)CO (stereo partly drawn) do in these assays?
BLM helicase inh: 0%; GCN5L2 inh: -7%

How did CCCCCCCCOc1ccc(C(=O)O)cc1 do in these assays?
RECQ1 inh: -10%; FEN1 inh-1: -16%; GCN5L2 inh: -19%; APE1 inh: 29%; PI5P4K alpha inh: 52

What do the screens show for `CCN(C(=O)COC(=O)c1ccc([N+](=O)[O-])o1)C1CCCCC1`?
FEN1 inh-1: -16%; GCN5L2 inh: -2%; APE1 inh: -36%; PI5P4K alpha inh: -4; FEN1 inh-2: 17*

What do the screens show for `CC(=O)c1sc2nc(CSc3nnnn3-c3ccccc3)[nH]c(=O)c2c1C`?
RECQ1 inh: inactive; FEN1 inh-1: 79µM*; BLM helicase inh: 16µM*; GCN5L2 inh: inconclusive; APE1 inh: 3%; PI5P4K alpha inh: -83*; FEN1 inh-2: inconclusive

Results for CN(C)CCCNc1cc(-c2ccccc2)nc2cc(-c3cccc(F)c3)nn12 ?
FEN1 inh-1: inconclusive; BLM helicase inh: 56%; GCN5L2 inh: -8%; APE1 inh: -11%; PI5P4K alpha inh: 0; FEN1 inh-2: 48*

Results for c1ccc(CC2CCN(c3ncnc4sccc34)CC2)cc1 ?
RECQ1 inh: -21%; FEN1 inh-1: -7%; BLM helicase inh: -14%; GCN5L2 inh: -6%; APE1 inh: -11%; PI5P4K alpha inh: -5

How did CC(=O)Oc1ccc(-c2nc(-c3ccccc3)no2)cc1 do in these assays?
FEN1 inh-1: -11%

Results for CCC[C@H](NC(C)=O)C(=O)N[C@H]1CC(=O)ONCCCC[C@@H](C(N)=O)NC(=O)[C@H](Cc2c[nH]c3ccccc23)NC(=O)[C@H](CCCN=C(N)N)NC(=O)[C@@H](Cc2ccc3ccccc3c2)NC(=O)[C@H](Cc2cnc[nH]2)NC1=O ?
RECQ1 inh: 11%; BLM helicase inh: -6%; GCN5L2 inh: -14%; APE1 inh: 2%

Results for O=C(OCCN1CCOCC1)c1ccccc1 ?
FEN1 inh-1: 9%; BLM helicase inh: -6%; GCN5L2 inh: -2%; APE1 inh: 27%; PI5P4K alpha inh: -1

What do the screens show for `CC(=O)N(/N=C1\Sc2ccccc2C1=O)c1ccccc1`?
RECQ1 inh: inactive; FEN1 inh-1: -1%; BLM helicase inh: -7%; GCN5L2 inh: -7%; APE1 inh: -7%; PI5P4K alpha inh: -7

What do the screens show for `CCn1cc(C(=O)O)c(=O)c2cc(F)c(N/N=C/c3ccccc3)cc21`?
RECQ1 inh: 5%; FEN1 inh-1: inconclusive; BLM helicase inh: -30%; GCN5L2 inh: -2%; APE1 inh: 1%; PI5P4K alpha inh: 2; FEN1 inh-2: 38*

How did COc1cc(-c2ccc3ncnc(NCc4ccc(C)o4)c3c2)cc(OC)c1OC do in these assays?
FEN1 inh-2: inconclusive

What do the screens show for `CN(C)c1ccc2nc3c(=O)[nH]c(=O)nc-3n(CC(O)C(O)C(O)CO)c2c1` (stereo not drawn)?
FEN1 inh-1: 45µM*; BLM helicase inh: 3%; GCN5L2 inh: -12%; APE1 inh: inconclusive; PI5P4K alpha inh: -29; FEN1 inh-2: 34*

How did COCCn1c(C)cc(C(=O)COC(=O)c2ccc([N+](=O)[O-])o2)c1C do in these assays?
RECQ1 inh: -13%; FEN1 inh-1: inconclusive; BLM helicase inh: -9%; GCN5L2 inh: -2%; APE1 inh: 9%; PI5P4K alpha inh: -2; FEN1 inh-2: 15*

Results for COc1cccc2nc3c(C(=O)NCCN(C)C)cccc3cc12 ?
FEN1 inh-1: 13µM*; PI5P4K alpha inh: -23; FEN1 inh-2: 30*

How did Cc1ccc(CNc2ccc(N3CCN(C(=O)OC(C)(C)C)CC3=O)cc2)cc1 do in these assays?
APE1 inh: 21%

What do the screens show for `O=C(Cc1ccccc1)NCC1COc2ccccc2O1` (stereo not drawn)?
FEN1 inh-1: 33%

What do the screens show for `O=C(Nc1cccc(Cl)c1)OCCOC(=O)Nc1cccc(Cl)c1`?
FEN1 inh-1: -29%; PI5P4K alpha inh: -9

What do the screens show for `CN(C)c1ccc(/C=C/c2ccnc3c(O)ccc(O)c23)cc1`?
FEN1 inh-1: 15%

What do the screens show for `O=[N+]([O-])c1ccc(N/N=C/c2ccc(O)c(O)c2O)c(S(=O)(=O)N2CCOCC2)c1`?
RECQ1 inh: inconclusive; FEN1 inh-1: 20µM*; BLM helicase inh: -25%; GCN5L2 inh: -12%; APE1 inh: inconclusive; PI5P4K alpha inh: -98*; FEN1 inh-2: 34*

How did CC1(OC(=O)C2CCCC2)C(=O)C=C2C=C(c3ccsc3)N(c3cccc(C#N)c3)C=C2C1=O (stereo not drawn) do in these assays?
RECQ1 inh: -4%[11.5 µM]; BLM helicase inh: -12%[12.4 µM]; APE1 inh: -8%[12.4 µM]

What do the screens show for `O=C(O)CN1C(=O)/C(=C\c2cc(Br)ccc2OCc2ccc([N+](=O)[O-])cc2)SC1=S`?
FEN1 inh-1: inconclusive; BLM helicase inh: inconclusive; GCN5L2 inh: -22%; APE1 inh: -26%; PI5P4K alpha inh: -71*; FEN1 inh-2: 85*

Results for CC(=O)N(\C=C/C=C/C=C1\Sc2ccccc2C1=O)c1ccccc1 ?
RECQ1 inh: inconclusive; FEN1 inh-1: inconclusive; BLM helicase inh: inconclusive; GCN5L2 inh: inconclusive; APE1 inh: inconclusive; PI5P4K alpha inh: -66*; FEN1 inh-2: inconclusive

Results for Cc1ccc(CSc2nnc(SCC(=O)N/N=C/C=C/c3ccccc3[N+](=O)[O-])s2)cc1 ?
RECQ1 inh: inactive; FEN1 inh-1: -10%; BLM helicase inh: -3%; GCN5L2 inh: -1%; APE1 inh: 0%; PI5P4K alpha inh: -17

What do the screens show for `CSCC[C@H](NC(=O)[C@H](Cc1ccc(OS(=O)(=O)O)cc1)NC(=O)[C@@H](N)CC(=O)O)C(=O)NCC(=O)N[C@@H](Cc1c[nH]c2ccccc12)C(=O)N[C@@H](CCSC)C(=O)N[C@@H](CC(=O)O)C(=O)N[C@@H](Cc1ccccc1)C(N)=O`?
RECQ1 inh: -9%; BLM helicase inh: 5%; GCN5L2 inh: 6%; APE1 inh: -2%

High-throughput results deposited in PubChem by National Center for Advancing Translational Sciences (NCATS).
